An excerpt weighted towards active compounds, which were near 16% of everything screened.
DT40 TDP1 no CPT = qHTS for Inhibitors of human tyrosyl-DNA phosphodiesterase 1 (TDP1): qHTS in cells in absence of CPT; DT40 Tdp1-/- hTDP1 cells, no CPT, ATP luminescence, 48 h; Potency, µM (series often up to 46.2 µM), without a hit: top-dose activity change, negative = growth inhibition, hits mostly inhibitors; 420,000 tested, 15% active; AID 686978, 2013; also: potency is read from the fitted curve at half-maximal effect; % is scaled to controls: 0 for no effect and ±100 for the full control effect; nearly all actives have a fitted effect of over 55% in size
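Luminescent ATP content (CellTiter-Glo) served as the growth readout. Knockout chicken DT40 cells expressing human TDP1 were exposed to compounds without camptothecin for a minimum 48 hr at 37 °C.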
uPA generation = qHTS for Inhibitors of Cell Surface uPA Generation. 330,000 tested, 0.31% active. cell surface uPA generation assay, qHTS. Potency, µM (series often up to 38.3 µM), for the others: at the highest dose activity change, negative = inhibition, actives largely listed as inhibitors. AID 540303, 2011; active = well fitted inhibition curve with a large enough effect; inconclusive = small, poorly fitted or top-dose-only effect; inactive = no such curve, though single readings can be large or run the other way; tested in mouse RAW 264.7 cells; also: potency is read from the fitted curve at half-maximal effect; % is scaled to controls: 0 for no effect and ±100 for the full control effect; nearly all actives have a fitted effect of over 55% in size
DT40 TDP1 CPT = qHTS for Inhibitors of human tyrosyl-DNA phosphodiesterase 1 (TDP1): qHTS in cells in presence of CPT. 420,000 tested, 12% active. chicken DT40 Tdp1-/-;hTDP1 cells + 20 nM CPT, ATP luminescence, 48 h. Potency, µM (doses to about 46.2 µM), for the others: at the highest dose activity change, negative = growth inhibition, most hits filed as inhibitors; also: potency is read from the fitted curve at half-maximal effect; % is scaled to controls: 0 for no effect and ±100 for the full control effect; nearly all actives have a fitted effect of over 55% in size
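Cell growth measured by CellTiter-Glo luminescence after a minimum 48 h, 37 C compound exposure with 20 nM CPT in Tdp1-knockout DT40 cells stably expressing hTDP1, seeded 400/well; qHTS titration format.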
TDP1 inh = qHTS Assay for Inhibitors of Tyrosyl-DNA Phosphodiesterase (TDP1); Tyrosyl-DNA phosphodiesterase 1 (Homo sapiens), Q9NUW8; recombinant TDP1, AlphaScreen DNA substrate cleavage; Potency, µM (top dose mostly 130 µM), without a hit: at the top dose activity change, negative = inhibition, most hits filed as inhibitors; 350,000 tested, 0.28% active; AID 485290, 2010; also: potency is read from the fitted curve at half-maximal effect; % is scaled to controls: 0 for no effect and ±100 for the full control effect; nearly all actives have a fitted effect of over 40% in size
Target sequence (Q9NUW8 whole entry, looked up): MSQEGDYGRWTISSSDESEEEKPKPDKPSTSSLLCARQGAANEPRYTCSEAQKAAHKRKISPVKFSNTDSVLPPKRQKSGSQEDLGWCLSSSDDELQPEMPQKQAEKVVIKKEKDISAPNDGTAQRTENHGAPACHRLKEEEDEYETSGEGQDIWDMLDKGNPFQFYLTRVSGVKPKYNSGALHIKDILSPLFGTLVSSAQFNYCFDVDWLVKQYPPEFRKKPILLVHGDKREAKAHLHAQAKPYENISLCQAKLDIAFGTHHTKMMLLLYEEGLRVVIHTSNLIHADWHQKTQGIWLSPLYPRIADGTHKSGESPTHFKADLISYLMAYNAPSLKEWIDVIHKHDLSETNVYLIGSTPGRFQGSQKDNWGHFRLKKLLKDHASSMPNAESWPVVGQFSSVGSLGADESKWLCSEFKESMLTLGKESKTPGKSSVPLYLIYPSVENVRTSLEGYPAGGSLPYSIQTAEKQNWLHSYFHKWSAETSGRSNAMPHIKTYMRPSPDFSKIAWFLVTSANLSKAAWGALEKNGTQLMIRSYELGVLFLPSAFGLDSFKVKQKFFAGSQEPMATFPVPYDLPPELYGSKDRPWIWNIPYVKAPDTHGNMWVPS
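E. coli-derived human Tdp1, 1 nM final. Cpd preinc 15 min RT; substrate 15 nM final, 5 min RT; AS bead mix 10 ug/ml final, 10 min RT. Signal loss = tyrosine-FITC cleavage. No-enzyme wells = max signal.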
miR-21 act = qHTS Assay for Modulators of miRNAs and/orActivators of miR-21; HeLa miR-21 FLuc reporter, luciferase, 48 h; Potency, µM (doses to about 38.3 µM), for inactives: top-dose activity change, positive = activation, hits mostly activators; 340,000 tested, under 10 active;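 also: % of control where 0% means no effect; miR-21 action dims this reporter so a rising signal means less miR-21 action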
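HeLa miR-21-FLuc reporter line, endogenous miR-21; 2000 cells/well in DMEM/10% FBS; compound titration up to ~40uM final, 48 h, 37 degree Celsius; luciferase detection reagent, 15 min lysis, CCD luminescence.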
The depositor's hits bear a star; ? = inconclusive; nt = not tested or not shown; ! = a repeat was not active; [ ] = another dose, or the depositor's remark. Unless noted, calls follow the shape of the dose curve; as a rule, active = well fitted curve in the direction sought with a large enough effect; inconclusive = small, poorly fitted or top-dose-only effect, or another doubt; inactive = no such curve, though single readings can be large; an effect the other way counts as inactive or inconclusive.

SMILES	DT40 TDP1 no CPT	uPA generation	DT40 TDP1 CPT	TDP1 inh	miR-21 act
CS(=O)(=O)Nc1cccc2cccnc12	4.61µM*	-5.3%	4.61µM*	8.3%	-2.7%
CC(C)CN(CC(C)C)S(=O)(=O)N1CCC(C(=O)NCc2ccco2)CC1	-16.3%	17.4%	-16.9%	-1.2%	-0.9%
CC(C)Cn1c(N)c(C(=O)COC(=O)c2ccc(O)cc2O)c(=O)n(C)c1=O	25.9µM*	0.7%	?	nt	nt
O=C(Cn1c(-c2cscn2)nc2ccccc21)Nc1ccccc1F	?	nt	7.94µM*	-14.3%	-0.4%
COc1ccc(S(=O)(=O)N2CCOCC2)cc1NC(=O)CN1C(=O)NC2(CCCCC2C)C1=O (stereo not given)	-7.9%	5.1%	-2.6%	-0.1%[56.1 µM]	nt
Cc1ccc(Nc2ncc3c(n2)CC(c2ccco2)CC3=O)c(C)c1 (stereo not given)	?	0.6%	-7.0%	9.4%	-11.0%
CC(C)(C)n1ncc2c(=O)n(CC(=O)NCc3ccco3)cnc21	?	-14.4%	?	5.0%	-5.1%
C1CCCC1	nt	nt	nt	8.2%	nt
COc1ccc(C2=CC(c3sccc3C)n3nnnc3N2)cc1 (stereo not given)	-28.9%	0.2%	-30.2%	2.1%	-43.5%
Cc1cc(C)n2nc(CC(=O)NC3CCCC(C)C3C)nc2n1 (stereo not given)	-15.6%	nt	-36.2%	-2.0%	-0.4%
CCOC(=O)[C@]12CCCC=C1N(Cc1ccco1)C(=O)[C@H](CC(=O)N1CCCC1)C2	-8.4%	nt	-6.0%	nt	nt
CNS(=O)(=O)Cc1ccc2[nH]cc(CCN(C)C)c2c1	4.61µM*!	-8.0%	5.8µM*!	11.7%[56.1 µM]	-1.0%
O=C(O)c1cc(-c2ccc(/C=C3/SC(=S)N(Cc4ccccc4)C3=O)o2)ccc1Cl	16.2%	-1.3%	21.9%	nt	-22.2%
O=C(NC1CCCc2c1cnn2-c1ccc(F)cc1F)c1ccccc1N1CCOCC1 (stereo not given)	23.1µM*	-5.4%	?	3.1%[56.1 µM]	-1.2%
C[C@@H](O)C#Cc1ccc2c(c1)O[C@H](CN(C)C(=O)Nc1ccccc1)[C@@H](C)CN([C@@H](C)CO)S2(=O)=O	32.7%	nt	-2.8%	nt	nt
CCn1ncc(Br)c1C(=O)Nc1c(C)nn(Cc2c(F)c(F)c(F)c(F)c2F)c1C	?	-3.5%	16.4µM*	2.6%	-3.2%
Nc1cc(S(=O)(=O)N2CCOCC2)ccc1N1CCCCC1	?	-5.3%	23.1µM*	3.6%	nt
CCc1nc2ccc(C)cc2c(C(=O)NC2CCCCC2C)c1C (stereo not given)	-0.5%	-2.5%	-13.0%	-2.1%	-0.7%
Cc1c(C(=O)N2CCN(c3ccccc3)CC2)sc2ncnc(N3CCC(C)CC3)c12	nt	nt	nt	2.1%	-3.3%
COc1cccc(N2CC(=O)Nc3c(oc4nc(-c5ccccc5)cc(C)c34)C2=O)c1	?	10.0%	-17.8%	-3.7%	-0.9%
CN(CC(=O)Nc1ccc(Cl)c(Cl)c1)C1CCCCC1	?	-9.8%	?	2.3%	4.5%
Cn1c(=O)c2sccc2n2c(CCCC(=O)Nc3ccc(Oc4ccc(Cl)cc4)cc3)nnc12	18.4µM*	nt	?	0.0%	?
FC(F)(F)c1cccc(CNC2CCN(Cc3ccccc3)CC2)c1	-88.1%	-1.8%	?	nt	-7.4%
CSCC(=O)N1CCCC(N2CCN(c3cccc(C(F)(F)F)c3)CC2)C1 (stereo not given)	?	-15.6%	-27.7%	3.2%	-4.1%
Nc1cc(S(=O)(=O)N2CCCCC2)ccc1N1CCCCC1	?	-11.3%	?	1.9%	nt
SMILES	DT40 TDP1 no CPT	uPA generation	DT40 TDP1 CPT	TDP1 inh	miR-21 act
O=C(NCCCN1CCOCC1)c1ccc2nc(Cc3ccccc3F)oc2c1	1.7%	-9.3%	9.8%	2.2%	-24.9%
O=C(NCCc1ccccc1)c1sc2ncccc2c1-n1cccc1	?	nt	25.9µM*	7.7%	-18.5%
O=C(Nc1cccc(Cl)c1)Nc1cnccn1	-1.5%	-5.5%	4.3%	-3.8%	-6.7%
CCCNC(=O)c1ccccc1NC(=O)COc1cccc2c1OC(C)(C)C2	18.4µM*	2.2%	?	0.5%	nt
O=C(Nc1nc(-c2ccc(F)cc2)cs1)c1cccnc1	?	nt	-16.2%	-2.7%	1.2%
COc1cc(C(=O)Nc2ccc(-n3cnnn3)c(C)c2)cc(OC)c1OC	-18.5%	-10.8%	-28.2%	9.1%	-4.0%
CCSc1nc2ccccc2c(=O)n1CCc1ccc(OC)c(OC)c1	11.6µM*	6.6%	13µM*	nt	10.1%
CCOc1ccc(NC(=O)Nc2cc3c(cc2N2CCCCC2)n(C)c(=O)n3C)cc1	13µM*	nt	11.6µM*	2.5%	22.2%
CCS(=O)(=O)N1CCN(C(=O)c2cccnc2)CC1	-10.2%	4.2%	11.9%	2.2%	-3.5%
CCc1oc(C(=O)O)cc1COC	5.4%	35.7%	-1.2%	56.2µM*	2.0%
Cc1ccc(C)c(S(=O)(=O)N2CCC3(CC2)OCCN3S(=O)(=O)c2cccs2)c1	?	-9.3%	?	-0.3%	nt
Cc1onc(-c2c(Cl)cccc2Cl)c1-c1nnc(-c2ccc(Cl)cc2)o1	16.4µM*	4.1%	?	5.7%	0.6%
CCn1c(O)c(C=Nc2ccccc2)n(-c2ccccc2)c1=S	5.8µM*	-0.3%	6.51µM*	4.7%	-11.2%
Cc1ccc2nc(-c3cccc(NC(=O)c4ccc(Br)o4)c3)oc2c1	nt	nt	nt	4.5%	-29.9%
CC(=O)c1cccc(NC(=O)N2CCCC2C(=O)NCc2ccc3c(c2)OCO3)c1 (stereo not given)	7.6%	0.3%	7.4%	2.8%	-2.1%
CC(C)(C)C1=CC(O)(c2ccccc2)C=C(C(C)(C)C)C1=O	?	-6.5%	?	nt	-3.4%

Compound activity from PubChem BioAssay.
